# Assay results taken from ChEMBL document CHEMBL1961873, “Compounds: GSK PKIS; Assays: Nanosyn kinase panel” (2012).
# Experiments:
# [1] = target: Sphingosine kinase 1 (Homo sapiens) (UniProt Q9NYA1); settings: at 1 µM;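 also: mean SPHK1 inhibition value reported from the GSK PKIS kinase panel screen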
# [2] = target: T1, Sphingosine kinase 2 (Homo sapiens) (UniProt Q9NRA0); settings: at 0.1 µM
# T1 sequence (whole entry): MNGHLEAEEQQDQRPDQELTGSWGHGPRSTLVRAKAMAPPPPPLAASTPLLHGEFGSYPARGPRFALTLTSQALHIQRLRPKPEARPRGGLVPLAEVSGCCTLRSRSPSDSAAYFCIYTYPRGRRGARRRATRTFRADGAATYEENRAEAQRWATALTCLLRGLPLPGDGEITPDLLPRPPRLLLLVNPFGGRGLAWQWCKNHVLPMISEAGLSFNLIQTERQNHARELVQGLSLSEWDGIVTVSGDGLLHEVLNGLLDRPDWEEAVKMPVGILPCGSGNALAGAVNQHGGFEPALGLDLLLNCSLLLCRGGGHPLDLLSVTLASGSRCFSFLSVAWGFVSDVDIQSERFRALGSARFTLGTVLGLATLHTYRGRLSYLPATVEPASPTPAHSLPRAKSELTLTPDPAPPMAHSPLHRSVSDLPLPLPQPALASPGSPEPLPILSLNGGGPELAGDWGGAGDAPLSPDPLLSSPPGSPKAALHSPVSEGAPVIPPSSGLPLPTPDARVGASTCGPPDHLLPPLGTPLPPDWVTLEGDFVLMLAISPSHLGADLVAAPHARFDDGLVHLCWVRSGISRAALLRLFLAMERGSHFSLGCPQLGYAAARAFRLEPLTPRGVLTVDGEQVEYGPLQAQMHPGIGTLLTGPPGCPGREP
# [3] = target: T1, Sphingosine kinase 2 (Homo sapiens); settings: at 1 µM
# [4] = target: Casein kinase II subunit alpha (Homo sapiens) (UniProt P68400); settings: at 0.1 µM
# [5] = target: Casein kinase II subunit alpha (Homo sapiens) (UniProt P68400); settings: at 1 µM
# [6] = target: T2, Inhibitor of nuclear factor kappa-B kinase subunit alpha (Homo sapiens) (UniProt O15111); settings: at 0.1 µM
# T2 sequence (whole entry): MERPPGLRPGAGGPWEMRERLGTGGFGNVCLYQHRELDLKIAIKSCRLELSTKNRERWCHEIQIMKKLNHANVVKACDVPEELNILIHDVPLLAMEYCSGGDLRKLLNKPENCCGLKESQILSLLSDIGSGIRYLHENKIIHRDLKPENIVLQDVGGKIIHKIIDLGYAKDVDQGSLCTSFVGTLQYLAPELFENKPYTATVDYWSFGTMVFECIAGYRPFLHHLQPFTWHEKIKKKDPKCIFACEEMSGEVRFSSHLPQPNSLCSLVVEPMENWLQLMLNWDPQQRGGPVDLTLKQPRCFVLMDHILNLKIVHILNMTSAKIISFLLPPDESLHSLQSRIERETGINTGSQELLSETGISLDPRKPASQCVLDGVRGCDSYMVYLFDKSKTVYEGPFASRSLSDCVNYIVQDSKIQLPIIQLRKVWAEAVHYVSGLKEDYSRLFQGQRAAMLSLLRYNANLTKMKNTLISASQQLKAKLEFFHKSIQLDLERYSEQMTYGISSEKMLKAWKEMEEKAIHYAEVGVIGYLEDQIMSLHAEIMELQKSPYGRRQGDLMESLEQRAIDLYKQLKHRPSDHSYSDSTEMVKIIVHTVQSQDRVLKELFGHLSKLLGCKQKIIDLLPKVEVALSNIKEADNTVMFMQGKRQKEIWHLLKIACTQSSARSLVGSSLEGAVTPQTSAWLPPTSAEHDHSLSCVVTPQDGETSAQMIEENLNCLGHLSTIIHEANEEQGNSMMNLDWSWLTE
# [7] = target: T2, Inhibitor of nuclear factor kappa-B kinase subunit alpha (Homo sapiens); settings: at 1 µM
# [8] = target: T3, Inhibitor of nuclear factor kappa-B kinase subunit beta (Homo sapiens) (UniProt O14920); settings: at 0.1 µM
# T3 sequence (whole entry): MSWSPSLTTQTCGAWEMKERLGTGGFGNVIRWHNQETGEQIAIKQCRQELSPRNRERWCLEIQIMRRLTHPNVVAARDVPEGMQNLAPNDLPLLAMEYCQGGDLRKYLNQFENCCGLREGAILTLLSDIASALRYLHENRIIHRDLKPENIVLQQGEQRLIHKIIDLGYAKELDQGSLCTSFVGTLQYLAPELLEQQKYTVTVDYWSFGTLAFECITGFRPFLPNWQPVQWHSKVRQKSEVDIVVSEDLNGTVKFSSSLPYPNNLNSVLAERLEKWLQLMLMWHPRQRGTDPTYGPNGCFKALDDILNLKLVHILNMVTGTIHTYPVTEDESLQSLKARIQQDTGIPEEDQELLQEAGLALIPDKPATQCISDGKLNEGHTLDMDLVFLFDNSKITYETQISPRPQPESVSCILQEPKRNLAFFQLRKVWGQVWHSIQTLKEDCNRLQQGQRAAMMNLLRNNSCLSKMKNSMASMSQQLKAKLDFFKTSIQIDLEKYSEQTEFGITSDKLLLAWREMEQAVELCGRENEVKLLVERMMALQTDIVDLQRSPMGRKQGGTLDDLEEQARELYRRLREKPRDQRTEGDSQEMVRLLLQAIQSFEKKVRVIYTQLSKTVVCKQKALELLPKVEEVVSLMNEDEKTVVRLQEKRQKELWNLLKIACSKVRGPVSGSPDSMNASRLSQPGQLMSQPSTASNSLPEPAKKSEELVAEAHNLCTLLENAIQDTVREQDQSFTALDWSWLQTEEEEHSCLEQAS
# [9] = target: T3, Inhibitor of nuclear factor kappa-B kinase subunit beta (Homo sapiens); settings: at 1 µM
# [10] = target: T4, Inhibitor of nuclear factor kappa-B kinase subunit epsilon (Homo sapiens) (UniProt Q14164); settings: at 0.1 µM
# T4 sequence (whole entry): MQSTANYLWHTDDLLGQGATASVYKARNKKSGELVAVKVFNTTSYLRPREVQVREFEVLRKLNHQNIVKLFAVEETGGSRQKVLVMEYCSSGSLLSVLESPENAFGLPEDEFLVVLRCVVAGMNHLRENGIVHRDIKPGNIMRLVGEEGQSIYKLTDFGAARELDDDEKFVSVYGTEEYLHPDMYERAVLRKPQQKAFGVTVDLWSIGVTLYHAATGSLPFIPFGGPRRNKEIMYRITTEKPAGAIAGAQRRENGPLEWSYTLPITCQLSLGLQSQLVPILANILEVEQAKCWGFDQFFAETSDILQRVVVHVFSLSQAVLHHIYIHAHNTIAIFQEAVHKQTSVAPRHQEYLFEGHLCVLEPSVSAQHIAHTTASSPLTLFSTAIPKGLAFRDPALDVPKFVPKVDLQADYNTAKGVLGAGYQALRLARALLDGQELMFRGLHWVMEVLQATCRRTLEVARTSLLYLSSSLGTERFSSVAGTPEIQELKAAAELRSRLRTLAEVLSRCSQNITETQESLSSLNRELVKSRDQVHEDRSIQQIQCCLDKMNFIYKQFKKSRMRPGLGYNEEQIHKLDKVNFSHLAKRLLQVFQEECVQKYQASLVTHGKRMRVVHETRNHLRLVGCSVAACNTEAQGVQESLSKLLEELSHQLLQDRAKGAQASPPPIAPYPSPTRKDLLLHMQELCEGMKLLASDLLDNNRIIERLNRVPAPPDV
# [11] = target: T4, Inhibitor of nuclear factor kappa-B kinase subunit epsilon (Homo sapiens); settings: at 1 µM
# [12] = target: T5, Serine/threonine-protein kinase Nek1 (Homo sapiens) (UniProt Q96PY6); settings: at 0.1 µM
# T5 sequence (whole entry): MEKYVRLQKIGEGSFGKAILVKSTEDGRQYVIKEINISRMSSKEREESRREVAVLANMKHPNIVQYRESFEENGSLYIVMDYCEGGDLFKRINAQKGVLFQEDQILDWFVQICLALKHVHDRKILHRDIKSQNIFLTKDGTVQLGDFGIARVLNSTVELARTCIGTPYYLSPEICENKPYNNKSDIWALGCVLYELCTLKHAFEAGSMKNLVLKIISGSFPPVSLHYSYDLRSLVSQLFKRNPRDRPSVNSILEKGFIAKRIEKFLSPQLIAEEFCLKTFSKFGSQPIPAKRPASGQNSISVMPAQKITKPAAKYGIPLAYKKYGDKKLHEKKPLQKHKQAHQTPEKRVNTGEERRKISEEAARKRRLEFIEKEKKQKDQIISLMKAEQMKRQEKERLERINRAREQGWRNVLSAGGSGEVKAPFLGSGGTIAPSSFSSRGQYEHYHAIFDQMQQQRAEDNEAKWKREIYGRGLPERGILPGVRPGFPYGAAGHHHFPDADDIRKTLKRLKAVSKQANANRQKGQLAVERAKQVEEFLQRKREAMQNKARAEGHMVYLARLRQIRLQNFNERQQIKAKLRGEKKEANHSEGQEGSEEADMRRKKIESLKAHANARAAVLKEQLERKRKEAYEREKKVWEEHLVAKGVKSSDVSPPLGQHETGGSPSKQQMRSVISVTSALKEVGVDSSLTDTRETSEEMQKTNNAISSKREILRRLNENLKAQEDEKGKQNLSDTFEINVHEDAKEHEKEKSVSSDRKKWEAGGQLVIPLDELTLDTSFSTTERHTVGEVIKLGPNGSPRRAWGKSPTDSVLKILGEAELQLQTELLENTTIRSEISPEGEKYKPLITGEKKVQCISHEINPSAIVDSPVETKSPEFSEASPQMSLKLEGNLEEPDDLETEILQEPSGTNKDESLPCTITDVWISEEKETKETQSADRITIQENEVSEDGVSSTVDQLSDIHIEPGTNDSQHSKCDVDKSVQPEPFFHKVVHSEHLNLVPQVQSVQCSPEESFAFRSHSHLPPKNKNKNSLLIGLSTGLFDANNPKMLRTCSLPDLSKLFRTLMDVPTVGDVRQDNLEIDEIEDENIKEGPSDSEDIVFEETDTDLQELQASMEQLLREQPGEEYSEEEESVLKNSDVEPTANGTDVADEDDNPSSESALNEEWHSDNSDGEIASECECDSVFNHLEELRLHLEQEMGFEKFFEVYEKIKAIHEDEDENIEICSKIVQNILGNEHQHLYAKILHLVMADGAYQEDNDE
# [13] = target: T5, Serine/threonine-protein kinase Nek1 (Homo sapiens); settings: at 1 µM
# [14] = target: T6, Serine/threonine-protein kinase Nek2 (Homo sapiens) (UniProt P51955); settings: at 0.1 µM
# T6 sequence (whole entry): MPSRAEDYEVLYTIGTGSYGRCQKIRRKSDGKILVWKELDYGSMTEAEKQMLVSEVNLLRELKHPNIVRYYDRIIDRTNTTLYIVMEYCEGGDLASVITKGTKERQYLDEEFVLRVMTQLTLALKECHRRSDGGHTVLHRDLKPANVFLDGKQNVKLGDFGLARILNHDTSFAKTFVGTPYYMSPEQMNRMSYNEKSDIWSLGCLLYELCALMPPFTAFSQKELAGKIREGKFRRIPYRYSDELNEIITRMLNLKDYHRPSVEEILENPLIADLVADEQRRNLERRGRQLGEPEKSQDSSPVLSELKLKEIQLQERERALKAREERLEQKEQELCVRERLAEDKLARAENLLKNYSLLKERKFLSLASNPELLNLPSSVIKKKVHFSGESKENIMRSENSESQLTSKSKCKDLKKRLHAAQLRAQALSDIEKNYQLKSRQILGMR
# [15] = target: T6, Serine/threonine-protein kinase Nek2 (Homo sapiens); settings: at 1 µM
# [16] = target: Serine/threonine-protein kinase Nek6 (Homo sapiens) (UniProt Q9HC98); settings: at 0.1 µM
# [17] = target: Serine/threonine-protein kinase Nek6 (Homo sapiens) (UniProt Q9HC98); settings: at 1 µM
# [18] = target: Serine/threonine-protein kinase Nek7 (Homo sapiens) (UniProt Q8TDX7); settings: at 0.1 µM
# [19] = target: Serine/threonine-protein kinase Nek7 (Homo sapiens) (UniProt Q8TDX7); settings: at 1 µM
# [20] = target: T7, Serine/threonine-protein kinase Nek9 (Homo sapiens) (UniProt Q8TD19); settings: at 0.1 µM;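 also: reported value is the mean percent inhibition of NEK9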
# T7 sequence (whole entry): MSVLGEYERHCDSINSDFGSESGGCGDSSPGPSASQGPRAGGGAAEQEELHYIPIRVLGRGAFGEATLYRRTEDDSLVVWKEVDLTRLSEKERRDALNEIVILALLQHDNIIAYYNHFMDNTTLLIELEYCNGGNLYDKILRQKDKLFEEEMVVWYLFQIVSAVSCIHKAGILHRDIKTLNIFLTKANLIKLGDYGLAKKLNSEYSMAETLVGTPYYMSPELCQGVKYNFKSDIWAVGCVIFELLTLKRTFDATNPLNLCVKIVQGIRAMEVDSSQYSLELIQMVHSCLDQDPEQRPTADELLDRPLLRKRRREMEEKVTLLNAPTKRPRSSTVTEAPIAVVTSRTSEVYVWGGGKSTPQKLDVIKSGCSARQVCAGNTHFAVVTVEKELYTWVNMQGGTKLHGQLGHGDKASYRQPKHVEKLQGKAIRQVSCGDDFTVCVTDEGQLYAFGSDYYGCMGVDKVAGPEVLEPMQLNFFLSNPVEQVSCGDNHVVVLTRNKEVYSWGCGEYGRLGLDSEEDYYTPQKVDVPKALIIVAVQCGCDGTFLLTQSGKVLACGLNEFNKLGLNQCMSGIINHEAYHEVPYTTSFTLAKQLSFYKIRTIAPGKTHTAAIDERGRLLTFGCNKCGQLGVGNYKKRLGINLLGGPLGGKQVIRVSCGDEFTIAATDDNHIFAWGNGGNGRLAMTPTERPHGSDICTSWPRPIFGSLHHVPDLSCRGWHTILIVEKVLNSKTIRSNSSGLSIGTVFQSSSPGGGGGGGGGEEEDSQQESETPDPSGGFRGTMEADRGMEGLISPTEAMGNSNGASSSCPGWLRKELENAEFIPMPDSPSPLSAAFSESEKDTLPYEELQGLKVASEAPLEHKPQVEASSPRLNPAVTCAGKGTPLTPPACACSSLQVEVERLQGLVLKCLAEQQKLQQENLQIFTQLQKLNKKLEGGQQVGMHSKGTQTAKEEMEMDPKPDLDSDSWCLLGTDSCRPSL
# Sequence of Serine/threonine-protein kinase Nek7 (Homo sapiens) (Q8TDX7 whole entry, looked up): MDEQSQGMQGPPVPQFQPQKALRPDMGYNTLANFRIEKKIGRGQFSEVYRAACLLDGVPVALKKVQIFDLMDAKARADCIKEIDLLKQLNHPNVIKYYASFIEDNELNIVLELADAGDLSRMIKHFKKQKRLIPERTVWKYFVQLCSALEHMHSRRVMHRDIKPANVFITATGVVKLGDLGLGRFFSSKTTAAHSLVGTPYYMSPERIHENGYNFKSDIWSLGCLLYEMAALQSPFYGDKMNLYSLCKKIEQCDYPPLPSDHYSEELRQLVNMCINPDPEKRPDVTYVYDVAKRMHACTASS
# Sequence of Casein kinase II subunit alpha (Homo sapiens) (P68400 whole entry, looked up): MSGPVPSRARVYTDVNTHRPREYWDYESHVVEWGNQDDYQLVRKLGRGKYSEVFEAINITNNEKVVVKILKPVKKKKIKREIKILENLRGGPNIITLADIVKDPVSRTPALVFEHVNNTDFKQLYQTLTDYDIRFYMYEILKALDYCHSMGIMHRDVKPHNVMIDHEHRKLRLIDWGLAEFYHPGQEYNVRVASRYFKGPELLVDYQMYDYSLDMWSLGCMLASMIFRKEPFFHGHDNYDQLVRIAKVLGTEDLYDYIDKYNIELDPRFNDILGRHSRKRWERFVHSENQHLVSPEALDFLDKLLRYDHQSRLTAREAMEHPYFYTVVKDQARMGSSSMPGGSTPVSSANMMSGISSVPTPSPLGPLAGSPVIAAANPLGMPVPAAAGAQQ
# Sequence of Serine/threonine-protein kinase Nek6 (Homo sapiens) (Q9HC98 whole entry): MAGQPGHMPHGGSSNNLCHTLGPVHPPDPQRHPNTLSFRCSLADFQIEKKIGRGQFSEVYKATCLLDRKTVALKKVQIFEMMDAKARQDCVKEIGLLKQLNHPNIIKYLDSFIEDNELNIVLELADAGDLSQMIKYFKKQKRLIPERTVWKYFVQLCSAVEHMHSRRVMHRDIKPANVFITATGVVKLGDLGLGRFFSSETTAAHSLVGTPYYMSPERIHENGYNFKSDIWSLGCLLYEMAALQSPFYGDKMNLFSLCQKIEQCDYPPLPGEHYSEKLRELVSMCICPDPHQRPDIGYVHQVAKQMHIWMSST
# Sequence of Sphingosine kinase 1 (Homo sapiens) (Q9NYA1 whole entry): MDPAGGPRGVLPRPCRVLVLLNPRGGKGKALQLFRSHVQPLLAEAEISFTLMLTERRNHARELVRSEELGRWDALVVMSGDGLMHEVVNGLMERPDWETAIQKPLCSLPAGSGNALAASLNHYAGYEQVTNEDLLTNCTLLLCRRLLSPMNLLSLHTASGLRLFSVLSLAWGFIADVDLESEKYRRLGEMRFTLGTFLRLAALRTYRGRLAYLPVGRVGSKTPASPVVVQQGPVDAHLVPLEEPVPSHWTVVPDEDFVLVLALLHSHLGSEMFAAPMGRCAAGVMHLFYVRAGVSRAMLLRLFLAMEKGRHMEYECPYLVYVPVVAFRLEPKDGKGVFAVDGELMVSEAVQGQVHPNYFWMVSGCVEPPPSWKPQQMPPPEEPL
smiles,measurement,setting,value
O=C1NC(=O)C(c2ccc(Cl)cc2)=C1Nc1ccc(Cl)c(C(=O)O)c1,inhibition,[1],-0.08%
same,inhibition,[2],2.29%
same,inhibition,[3],0.32%
same,inhibition,[4],-0.4%
same,inhibition,[5],-2.48%
same,inhibition,[6],11.5%
same,inhibition,[7],4.5%
same,inhibition,[8],0.8%
same,inhibition,[9],-1.44%
same,inhibition,[10],-4.08%
same,inhibition,[11],-2.57%
same,inhibition,[12],-0.84%
same,inhibition,[13],-2.3%
same,inhibition,[14],-1.89%
same,inhibition,[15],-2.45%
same,inhibition,[16],0.26%
same,inhibition,[17],2.37%
same,inhibition,[18],-1.15%
same,inhibition,[19],-3.67%
same,inhibition,[20],-5.68%
